Source: PubChem BioAssay (several laboratories)
TROY signal inh: TROY signaling inhibition. inhibition, % at 10 µM. hit rate 0.98% among 360,000. Q293 LMP1-TROYcd NF-kB luciferase reporter, 4 h;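 active = compounds whose plate-normalised and pattern-corrected inhibition of the luciferase reporter signal at the single screening dose is 50% or more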
EBV LMP1 NFkB: Epstein-Barr LMP1 NF-kappaB reporter inhibition | LMP1-induced NF-kappaB luciferase reporter cells, luminescence | inhibition, % at 12.5 µM | hit rate 0.69% among 350,000; in the data active = inhibition above about 41%;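 also: 0% = neutral control wells and 100% = reference inhibitor control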
MITF TRPM1 inh: MITF TRPM1 promoter inhibition in SK-MEL-5 cells | SK-MEL-5 TRPM1 promoter luciferase, 24 h | inhibition, % at 12.5 µM | hit rate 0.83% among 330,000;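 active = mean inhibition across replicates of 60% or more, whatever share of single replicates reaches that level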
Peg3 prom inh-1: Peg3 promoter activity inhibition | HeLa PEG-Prom luciferase reporter, luminescence, overnight | inhibition, % at 20 µM | hit rate 1.7% among 360,000 | AID 588405;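 active = inhibition of at least 50% at 20 µM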
TWEAK-Fn14 inh: inhibitors of TWEAK-Fn14 interaction signaling; hit rate 2% among 360,000; TWEAK-stimulated Fn14 reporter cells, luciferase luminescence, 8 h; inhibition, % at 10 µM; AID 1159606; in the data active = inhibition above about 50%
HIF-2a inh: inhibitors of HIF-2a; 786-0 RCC cells HIF-2a reporter, luciferase luminescence, overnight; inhibition, % at 18.8 µM; hit rate 0.72% among 360,000;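 active = inhibition of the luminescence signal of 40% or more relative to plate controls, in a single-dose primary screen at 18.75 µM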
Peg3 prom inh-2: confirmation of Peg3 promoter inhibitors; HeLa PEG-Prom luciferase reporter, luminescence, overnight; hit rate 84% among 1,300; shares compounds with Peg3 prom inh-1; inhibition, % at 20 µM;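 active = at 20 µM dose, 40% or more inhibition averaged across four replicates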
* hit, by the source's call; · = no result shown. Shown are actives, neighbours in structure and some others; about 4% of the full set was active somewhere.

SMILES	TROY signal inh	EBV LMP1 NFkB	MITF TRPM1 inh	Peg3 prom inh-1	TWEAK-Fn14 inh	HIF-2a inh	Peg3 prom inh-2
O=C(CCCN1C(=O)/C(=C/c2ccccc2)SC1=S)Nc1ccc(C(=O)O)c(O)c1	-18	6	-8	-3	-38	-5	·
Cc1ccc(C(=O)NCc2cccnc2)cc1S(=O)(=O)N1CCCCCC1	-3	-7	1	23	12	24	·
O=C(C[C@H]1C[C@H](C(=O)N2CCCCC2)[C@@]2(CCc3ccccc3)c3[nH]c4ccc(Cl)cc4c3CCN2C1=O)NCCc1ccccn1	63*	20	52	69*	69*	7	88*
COC(=O)c1ccc(Nc2cc(C)nc3ccc(C)cc23)cc1	-25	1	76*	56*	-16	19	89*
CCC1(c2ccccc2)NC(=O)N(CC(=O)Nc2cc(S(=O)(=O)N3CCCCCC3)ccc2OC)C1=O (stereo not drawn)	9	2	6	54*	33	24	70*
Cc1ccc(C(=O)N/N=C/c2ccc([N+](=O)[O-])s2)cc1	42	13	105*	82*	95*	91*	80*
CCc1nnc(NS(=O)(=O)c2ccc(N/C=C/C(=O)c3ccc(C)cc3)cc2)s1	-4	-5	-7	-31	2	-24	·
C[C@@H]1CN([C@H](C)CO)C(=O)CCCn2nncc2CO[C@@H]1CN(C)S(=O)(=O)c1ccccc1	-7	6	·	5	2	13	·
COc1ccc(S(=O)(=O)Nc2cc3c4c(c2)CCN4C(=O)CC3)cc1C	-22	6	-1	-23	-4	-13	·
CN1CCN(c2nc(-c3ccccc3)nc3c2oc2ccccc23)CC1	-18	-24	-22	66*	-20	9	-3
O=C(Nc1nc(-c2ccc3ccccc3c2)cs1)c1ccc(N2C(=O)CCC2=O)cc1	1	2	20	56*	-40	-9	17
Fc1c(F)c(F)c(/C=N/NC(=S)Nc2cccnc2)c(F)c1F	16	-42	5	101*	32	20	44*
COc1cccc(/C=C/C(=O)OCC(=O)c2ccc(C)c(C)c2)c1OC	6	2	-8	-41	-21	-80	·
O=C(/C=C\Nc1cccc(F)c1)c1cccs1	-56	-50	-31	-226	10	-229	·
CCc1ccc(CCC(=O)Nc2ccc(Cl)cc2)o1	-29	3	-18	-25	-2	-73	·
CCN1CCc2c(sc(NC(=O)c3ccc(S(=O)(=O)N4CCCCCC4)cc3)c2C(=O)NC)C1	-10	-2	67*	71*	-8	16	62*
N=c1c2c(-c3ccccc3)c(-c3ccccc3)n(Cc3ccccc3)c2ncn1CCO	10	-60	26	98*	-35	34	96*
COc1cc(OC)c2cc(C(=O)N/N=C/c3ccccc3O)[nH]c2c1	10	11	33	72*	25	2	59*
COCCSc1nnc(NC(=O)c2ccc([N+](=O)[O-])cc2)s1	-22	7	-16	-25	-4	-35	·
COc1cccc(N/C=C/C(=O)c2ccc(Br)cc2)c1	-46	-31	-48	-205	31	-149	·
O=C(NC1CCC(O)CC1)c1ccc(NS(=O)(=O)c2cccc([N+](=O)[O-])c2)cc1 (stereo not drawn)	24	7	-5	16	10	15	·
CC(NC(=O)c1ccccc1F)c1nnc(SCC(=O)NC2=NCCS2)n1C (stereo not drawn)	0	-8	-1	3	19	2	·
CC(CCc1ccccc1)NC(=O)COC(=O)c1cccc2ccccc12 (stereo not drawn)	-20	1	-4	3	-10	-9	·
CCOc1cc(/C=N/Nc2nc(-c3cccc(S(=O)(=O)N4CCCC4)c3)cs2)ccc1O	15	0	2	52*	61*	9	47*
Cc1cccc(N(C(=O)CCC(=O)Nc2nccs2)C(C(=O)NC(C)(C)C)c2ccc(O)cc2)c1 (stereo not drawn)	2	-4	2	7	7	9	·
SMILES	TROY signal inh	EBV LMP1 NFkB	MITF TRPM1 inh	Peg3 prom inh-1	TWEAK-Fn14 inh	HIF-2a inh	Peg3 prom inh-2
C=CCn1nc([N+](=O)[O-])nc1Sc1cccc2cccnc12	11	-1	44	54*	1	-9	26
COc1ccc(-c2cc(C(=O)N(C)Cc3cccc(OC)c3OC)c3ccccc3n2)cc1OC	-1	9	-17	55*	7	-6	56*
O=C(/C=C/c1ccco1)N1CCN(S(=O)(=O)c2cccs2)CC1	8	6	6	2	-3	4	·
O=C1c2cccc3cccc(c23)C(=O)N1CCCN(C(=O)c1cccs1)c1cccc(F)c1	-4	-4	22	52*	39	21	33
CN(C)CCNc1ccc2nnn3c4ccc(O)cc4c(=O)c1c23	-12	-4	25	75*	-55	27	56*
CC(C)CCCCCCCCCCCCC(=O)NCC(=O)NC1C(O)C(O)C(Nc2ncnc3nc[nH]c23)OC1C(O)CO (stereo not drawn)	72*	88*	76*	100*	97*	69*	99*
O=C(O)Cc1ccc(NC(=O)c2cccc(NC(=O)c3ccco3)c2)cc1	1	-10	16	14	-21	12	·
COc1ccccc1CNC(=O)C1CCC(CNS(=O)(=O)c2ccccc2)CC1 (stereo not drawn)	8	3	-3	17	11	20	·
CCCn1nc(C(=O)Nc2nc(-c3ccccn3)cs2)c2ccccc2c1=O	-6	27	44	70*	-7	-6	62*
O=S(=O)(NC1=NCCC1)c1cccc(NC(=S)NCCc2ccccc2)c1	-12	-4	6	-19	2	-10	·
CC(C)(C)CCN1CCC(CN2CCNC(=O)C2=O)CC1	-5	0	10	-9	10	2	·
O=C(O)c1cccc(COc2ccc3c(c2)CCC3)c1	-89	85*	96*	85*	12	88*	73*
CCN1C(=O)N[C@@H](c2cccc(C(F)(F)F)c2)C(C(=O)OC)=C1C	-7	-4	2	11	14	20	·
Cc1c(C=O)c2ccccn2c1C(=O)c1cccs1	-2	11	-6	-11	-25	16	·
COCCn1c(=S)[nH]c2cc(C(=O)NC3CCCC(C)C3C)ccc2c1=O (stereo not drawn)	-10	-10	·	-4	0	-13	·
CC(/C=C/c1ccccc1)=N/NC(=O)c1cc([N+](=O)[O-])cc([N+](=O)[O-])c1	10	28	46	51*	-13	13	51*
